# Assay outcomes as filed in PubChem.
# Shown are actives, neighbours in structure and some others; about 20% of the full set was active somewhere.
# Shiga toxin inh: inhibitors of Shiga toxin in Vero cells. Vero cells, Shiga toxin protein synthesis inhibition reporter. inhibition, % at 38.7 µM. 290,000 tested, 9.2% active. AID 2315; in the data active = inhibition mostly above about 28%, no sharp cut-off; inactive = mostly below about 43%; note: 0% is about no effect
# Cycloheximide cs: affects cycloheximide protein synthesis inhibition readout, counter-screen; 300,000 tested, 12% active; max response, %; cell reporter, cycloheximide protein synthesis inhibition counterscreen; in the data active = max response mostly above about 13%, no sharp cut-off; inactive = mostly below about 14%; note: read at 38.3 µM for the half of the compounds with a filed dose; 0% is about no effect
# HCMV inh: inhibitors of human cytomegalovirus. 410,000 tested, 4.5% active. AID 1259415. HFF cells, HCMV-luciferase reporter, 72 h; stronger effect = lower value. activity change, negative = inhibition, % at 57.5 µM; in the data active = activity change below about -60%; inconclusive = no clear call, values can overlap the other calls; inactive = above about -39%; note: % is set by controls: 0 for no effect and ±100 for the full control effect
#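 Screen run at 2 compound doses on HFFs infected with reporter HCMV, MOI 1 PFU/cell. Luciferase activity from cell lysates at 72 h post infection gave inhibition relative to buffer-only and Salinomycin wells.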
# Pf growth 96h: inhibits malaria parasite growth, 96 h; P. falciparum luciferase reporter growth, 96 h; Potency, µM (titrated, usually from 28.7 µM), inactives show at the top dose activity change, negative = inhibition, hits mostly inhibitors; 320,000 tested, 6.9% active; AID 504834; note: potency is the fitted concentration of half-maximal effect; % is set by controls: 0 for no effect and ±100 for the full control effect
#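 96 h incubation, 37 C, 5% CO2, of luciferase-reporter P. falciparum-infected RBCs (2% hematocrit, 0.05% parasitemia final) with test compounds; endpoint luminescence.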
# Pf growth 48h: P. falciparum growth inhibition at 48 hours (one generation). 310,000 tested, 5.9% active. Potency, µM (doses to about 28.7 µM), inactives show at the top dose activity change, negative = inhibition, actives largely listed as inhibitors. P. falciparum luciferase growth in erythrocytes, 48 h; note: potency is the fitted concentration of half-maximal effect; % is set by controls: 0 for no effect and ±100 for the full control effect
#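 Here the parasites carry a stable luciferase gene and grow inside erythrocytes in Albumax-based RPMI medium with compound for one erythrocytic cycle. Activity is scored as loss of luminescent signal.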
# Starred values were filed as active, the others as inactive; i = inactive; ? = inconclusive; nt = no result given; [ ] = dose if it differs, or a comment. Unless noted, calls come from the whole dose curve; as a rule, active = well fitted inhibition curve with a large enough effect; inconclusive = small, poorly fitted or top-dose-only effect, or another doubt; inactive = no such curve, though single readings can be large or run the other way.
SMILES,Shiga toxin inh,Cycloheximide cs,HCMV inh,Pf growth 96h,Pf growth 48h
Cc1ccc(-c2cc3ncc(C#N)c(N)n3n2)cc1,69.4*,24.1*,35.7,11.3%,173.9%
Cc1csc2c(N3CCN(C(=O)c4ccc(C(C)(C)C)cc4)CC3)ncnc12,-5.4,1.0,-63.1*,0.0%,31.3%
CC(=O)Nc1ccc(C(=O)CSc2nc3ccccc3n2CC(=O)N2CCCC2)cc1,-11.2,-4.9,-28.6,3.7µM*,nt
COc1cccc(CNC(=O)c2ccc(-c3nc(CS(=O)c4ccccc4)c(C)o3)cc2)c1 (stereo unspecified),nt,nt,17.5,nt,nt
O=C(O)CC(Cc1ccc(Cl)cc1)C(=O)Nc1cc(Cl)ccc1Cl (stereo unspecified),nt,4.1,2.4,0.1%,-14.7%
COc1ccc(NC(=O)CSC2=NN3CCCC(=O)N=C3S2)c(OC)c1,-4.7,7.3,-23.5,-29.0%,9.0%
Cc1ccc2c(c1)-c1[nH]c(=S)ncc1CS2,-3.9,-4.4,6.5,76.2%,-6.0%
CN(C)CC/C=C1/c2ccccc2Sc2ccc(Cl)cc21,1.6,-6.4,-24.2,?,10.4µM*
COc1ccc(-c2nc3ncccn3c2Nc2ccc3c(c2)OCCO3)cc1,28.8,12.4,90.5,29.8%,?
Cc1cccc(C(=O)NC2CCN(C(=O)Nc3ccc(F)cc3)CC2)c1,-2.4,-2.4,43.5,-14.9%,-9.7%
COc1ccc2cc1Oc1ccc(cc1)C[C@H]1c3cc(c(OC)cc3CCN1C)Oc1c(OC)c(OC)cc3c1[C@H](C2)N(C)CC3,-4.2,-2.7,?,2.08µM*,2.08µM*
O=c1[nH]c(Cn2nnc(-c3ccccc3)n2)nc2scc(-c3ccccc3)c12,18.4,-6.7,-0.4,i,-17.1%
CC(C)OCc1cc(CN2CCN(c3ccccc3)CC2)c(O)c2ncccc12,nt,nt,-70.0*,nt,nt
O=C(/C=C/c1ccc(Cl)cc1Cl)Nc1cccc(S(=O)(=O)NC2=NCCCCC2)c1,12.9*,26.3*,23.3,47.5%,23.6%
CCc1nn2c(=O)cc(COC(=O)CNC(=O)COc3ccc(C)cc3)nc2s1,nt,nt,2.3,nt,nt
O=S(=O)(NCc1cn2ccccc2n1)c1cccs1,53.2*,29.2*,19.0,1.9%,35.0%
CCOc1ccc(NC(=O)N2CCCC2C(=O)NCc2ccco2)cc1 (stereo unspecified),3.2,-7.0,12.1,5.5%,3.1%
COC(=O)c1ccc2[nH]c(C)cc(=O)c2c1,30.0,-2.8,16.2,7.4%,-7.4%
CCOc1ccc(NC(=O)CSC2=NN3CCCC(=O)N=C3S2)cc1,-4.9,5.5,-9.2,-2.0%,?
CC1CCCN(CCCOc2ccc(Cl)cc2Br)C1 (stereo unspecified),102.7*,36.5*,-11.4,3.3%,?
Cc1ccc2oc(=O)n(CCOc3ccccc3C)c2c1,-5.8,-0.5,-27.2,8.6%,2.62µM*
COc1ccc(C)cc1NC(=O)CNC(=O)[C@@H]1Cc2ccccc2CN1,1.5,17.2,-23.1,37.3%,16.8%
CCOC(=O)N1CCC(NC(=O)C2CCCN(S(=O)(=O)c3ccc4c(c3)oc(=O)n4C)C2)CC1 (stereo unspecified),-13.5,-1.4,-62.8*,nt,9.3%
COc1ccccc1OP(=O)(O)Oc1ccccc1OC,3.0,14.8,64.4,-21.5%,?
CCn1c(-c2cc(-c3ccc(C)c(C)c3)nc3ccccc23)n[nH]c1=S,81.0*,26.1*,nt,3.7µM*,4.15µM*
SMILES,Shiga toxin inh,Cycloheximide cs,HCMV inh,Pf growth 96h,Pf growth 48h
CCCCCC[N+](C)(C)CC/C=C1/c2ccccc2Sc2ccc(Cl)cc21,-5.1,-1.5,-7.3,2.08µM*,?
O=C1CCCN2N=C(SCC(=O)Nc3cccc(C(F)(F)F)c3)SC2=N1,-11.3,-4.3,-86.5*,-35.9%,?
O=C(OCC(=O)N1CCCC1=O)c1ccc(F)c(S(=O)(=O)N2CCOCC2)c1,-7.9,4.2,6.4,-24.0%,-10.7%
CCOC(=O)/C(C#N)=C/c1cc2cc(C)c(C)cc2nc1Cl,0.4,2.5,-6.3,53.0%,30.0%
COc1ccc(CNC(=O)c2csc(Cc3ccccc3)n2)cc1,63.6*,20.8*,64.7,62.2%,0.7%
CCOC(=O)c1ccc(S(=O)(=O)N2CCN(C(=O)c3cc4ccccc4o3)CC2)cc1,nt,nt,-0.1,?,9.28µM*
Cc1ccc(COc2ccccc2C(=S)N2CCCC2)cc1,19.6,17.3*,4.2,9.2%,19.6%[5.75 µM]
COc1ccc(CNC(=O)c2csc(N3CCN(CCc4ccccc4)C3=O)n2)cc1OC,nt,nt,-85.9*,nt,nt
COc1cccc(C(NC(C)=O)c2nc(-c3ccc(F)cc3OC)cs2)c1 (stereo unspecified),nt,nt,102.1,nt,nt
CCOC(=O)C1CCN(c2ncnc3c(C)csc23)CC1,66.8*,48.1*,12.3,29.2%,57.6%
c1ccc(C2[C@H]3CN(CC4CCCCC4)[C@H](c4ccccc4)C34CC2(c2ccccc2)C4)cc1 (stereo partly specified),13.2,-3.0,-9.6,?,?
Clc1ccccc1/C=C/c1ccnc2ccccc12,62.8*,45.7*,25.4,?,1.4%
CC1=CC(=NOC(=O)/C=C/c2ccccc2)C=C(C)C1=O,22.8,12.6*,-30.8,-45.5%,?
O=C(COC(=O)c1ccccc1Cl)NCc1ccco1,nt,nt,-0.2,nt,nt
Cc1ccc(-c2nc3cnccn3c2Nc2ccccc2)o1,11.7,14.9,-26.1,-19.3%,nt
Cc1ccc([C@@H]2CC(=O)[C@@H]3CN(S(=O)(=O)c4ccc(C)cc4)[C@H](c4ccccc4)C[C@@H]3N2S(=O)(=O)c2ccc(C)cc2)cc1,nt,nt,-2.6,nt,nt
CC(C)(C)NC(=O)COC(=O)c1ccc(NC(=O)CC#N)cc1,-10.9,-5.1,-8.9,-2.8%,?
COc1cc2c3cc1Oc1cc(ccc1O)C[C@@H]1c4c(cc(OC)c(O)c4Oc4ccc(cc4)C[C@H]3N(C)CC2)CCN1C,-13.0,-3.2,-9.7,1.65µM*,2.08µM*
O=C(CSc1nccn1-c1ccccc1)c1ccc(Cl)cc1,82.7*,29.5*,-20.5,14.3%,3.0%
COc1ccccc1Cn1nnc2c(=O)[nH]c(C3CCN(C(=O)c4ccc(F)cc4)CC3)nc21,-18.6,10.3,-32.9,-21.4%,11.7µM*
CS(=O)(=O)c1ccc([C@H](O)[C@H](CF)NC(=O)C(Cl)Cl)cc1,nt,nt,nt,2.03µM*,?
N/C(=N\OC(=O)CCCOc1ccccc1)c1ccccc1,13.5,22.9*,-25.1,i,18.2%
C1=C(c2ccccc2)Nc2nnnn2C1c1cccs1 (stereo unspecified),68.8*,15.7*,-9.1,-4.1%,49.7%
COc1cc2c3cc1Oc1c(OC)c(OC)cc4c1[C@H](Cc1ccc(cc1)Oc1cc(ccc1O)C[C@H]3N(C)CC2)N(C)CC4,nt,nt,-36.4,nt,nt
COC(=O)c1ccccc1NC(=O)c1ccc(F)cc1,14.4,3.0,-38.5,14.9%,4.1%
Nc1nonc1-c1noc(N2CCCCC2)n1,79.9*,29.8*,72.9,32.5%,95.5%
O=C(CCN1C(=O)/C(=C\c2cccs2)SC1=S)Nc1ccc(C(=O)O)cc1,-10.3,-3.8,-21.0,?,-1.9%
Cc1n[nH]c(=S)n1/N=C/c1ccc(-c2ccccc2[N+](=O)[O-])o1,32.5,12.8*,77.9,nt,16.8%
COc1ccc(NC(=O)CN(c2ccccc2C)S(C)(=O)=O)c(OC)c1,nt,-0.4,-14.9,13.9%,4.6%
